Hits are enriched below; roughly 19% of the tested compounds scored in any of these assays.
IL1B secr inh – blocks inflammasome-driven IL-1 beta release; THP-1 LPS/ATP IL-1B secretion, AlphaLISA, 16 h; stronger effect = lower value; activity change, % at 57.5 µM; actives 4.7% (n = 360,000); AID 743279; in the data active = activity change below about -50%; inconclusive = mostly about -30% to -49%
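Secreted IL-1B measured by AlphaLISA bead assay after 16 h compound exposure of THP-1 cells; compounds (final up to 57.5 uM) added 1 h before LPS (250 ng/mL) and ATP (1.25 mM) stimulation; lower signal means less secretion.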
HT1080 IDH1KD tx – HT-1080 IDH1 knockdown cell toxicity (counter line). Potency, µM (series often up to 46.1 µM), for inactives: at the top dose activity, negative = toxicity, hits mostly cytotoxic. HT-1080 IDH1 knockdown viability, ATP luminescence, 48 h. actives 2% (n = 360,000);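 also: potency is read from the fitted curve at half-maximal effect; 0% = DMSO wells and -100% = cell-free medium wells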
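Viability of IDH1-knockdown HT-1080 fibrosarcoma cells was assessed by CellTiter-Glo after 48 h at 37 °C with titrated compound; concentration-effect curves were classified by fit quality and response size.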
TDP1 cell CPT – DT40-hTDP1 cell growth loss with CPT. chicken DT40 Tdp1-/-;hTDP1 cells + 20 nM CPT, ATP luminescence, 48 h. Potency, µM (series often up to 46.2 µM), for the others: at the highest dose activity change, negative = growth inhibition, hits mostly inhibitors. actives 12% (n = 420,000). AID 686979; also: potency is read from the fitted curve at half-maximal effect; nearly all actives have a fitted effect of over 55% in size
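Chicken DT40 Tdp1-/- cells stably complemented with human TDP1 were seeded at 400 cells/well in medium containing 20 nM camptothecin, exposed to pin-transferred compounds, and grown at 37 °C for at least 48 hr. Viability was read as ATP luminescence.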
HT1080-NT tox – kills 2HG-producing HT-1080-NT fibrosarcoma cells | HT-1080-NT fibrosarcoma viability, CellTiter-Glo ATP luminescence, 48 h | Potency, µM (top dose mostly 46.1 µM), for inactives: at the highest dose activity, negative = less viability, hits mostly cytotoxic | actives 1.6% (n = 360,000) | AID 686970;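 also: NT is the 2HG producing partner of a matched IDH1 knockdown line; potency is read from the fitted curve at half-maximal effect; 0% = DMSO-treated cells and -100% = media-only wells without cells; nearly all actives have a fitted effect of over 55% in size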
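A 48-hour cytotoxicity screen used HT-1080-NT cells plated 2 hours before compound delivery. ATP-based CellTiter-Glo luminescence measured viability, normalized to DMSO and no-cell controls.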
TDP1 cell noCPT – qHTS for Inhibitors of human tyrosyl-DNA phosphodiesterase 1 (TDP1): qHTS in cells in absence of CPT. DT40 Tdp1-/- hTDP1 cells, no CPT, ATP luminescence, 48 h. actives 15% (n = 420,000). AID 686978, 2013. Potency, µM (series often up to 46.2 µM), inactives show at the highest dose activity change, negative = growth inhibition, usual class: inhibitors; also: potency is read from the fitted curve at half-maximal effect; nearly all actives have a fitted effect of over 55% in size
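Readout: luminescence from CellTiter-Glo after 30 min in the dark at RT. Cells: DT40 Tdp1-/- with stable hTDP1, 400/well. Exposure: compounds alone, ≥48 hr, 37 °C.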
The depositor's hits bear a star; u = inconclusive; x = not tested or not shown; [ ] = remark or other dose. Unless noted, calls follow the shape of the dose curve; as a rule, active = well fitted curve in the direction sought with a large enough effect; inconclusive = small, poorly fitted or top-dose-only effect, or another doubt; inactive = no such curve, though single readings can be large; an effect the other way counts as inactive or inconclusive. Unless noted, % is scaled to controls: 0 for no effect and ±100 for the full control effect.

SMILES	IL1B secr inh	HT1080 IDH1KD tx	TDP1 cell CPT	HT1080-NT tox	TDP1 cell noCPT
Cc1ccc(C2CCN(C(=O)c3cnn(-c4cccc(Cl)c4)c3C3CCN(C(=O)OC(C)(C)C)CC3)C2)cc1 (stereo unspecified)	x	x	13µM*	x	7.3µM*
Cc1ccc2nc(Nc3ccc(Cl)cc3)c3nncn3c2c1	43	7%	u	2%	u
Nc1cccc2cc(S(=O)(=O)O)ccc12	23	-2%	2%	4%	-9%
Cn1c2ccc(F)cc2c2nnc(SCCN3CCOCC3)nc21	8	-4%	1%	-7%	-16%
Cc1c2cnn(CC(=O)N3CCN(c4ccccc4)CC3)c(=O)c2c(C)n1Cc1ccc(F)cc1	x	x	21µM*	x	13µM*
O=C(Cn1ncn2c(cc3ccccc32)c1=O)NCCCc1ccccc1	0	1%	-15%	6%	-8%
Cc1noc(C)c1NC(=O)N(C)C[C@H]1Oc2ccc(NC(=O)Nc3ccccc3)cc2C(=O)N([C@H](C)CO)C[C@@H]1C	43	4%	9%	2%	-1%
C=CCOc1nc2c(c(=O)n(C)c(=O)n2C)n1Cc1ccc(Cl)cc1	-12	18%	16µM*	3%	15µM*
Cc1onc(-c2ccccc2)c1-c1csc(N/N=C/c2ccccc2Cl)n1	-21	-3%	u	24%	u
CCn1c(CCC(=O)N(C)CC(=O)Nc2cccc(F)c2)nc2cc(S(=O)(=O)N(C)C)ccc21	8	-5%	-16%	-9%	-3%
CN1CCN(C(c2ccccn2)c2cc(Cl)c3cccnc3c2O)CC1 (stereo unspecified)	27	u	6.5µM*	-24%	6.5µM*
CCCCCn1c(Sc2nc3ccccc3s2)nc2c1c(=O)[nH]c(=O)n2C	-8	-5%	16µM*	-24%	u
CC1CCN(c2c(NCc3ccc(C(=O)N4c5ccccc5CC4C)cc3)c(=O)c2=O)CC1 (stereo unspecified)	-1	-3%	18µM*	-12%	23µM*
NC(=O)N=Nc1c2[nH]c3ccccc3nc-2c2ccccc12	-89*	-14%	16µM*	-18%	8.2µM*
O=C(NCCNC(=O)c1ccccn1)c1ccc(-c2ccccc2)cc1	-1	-9%	-8%	-17%	21µM*
Cc1onc(C(=O)Nc2cccnc2Cl)c1[N+](=O)[O-]	24	-3%	u	0%	-13%
C[C@H](NC(=O)c1ccco1)C(=O)Nc1nc(-c2ccccn2)cs1	54	-26%	u	-2%	13µM*
CC(=O)c1ccc(S(=O)(=O)N2CCN(c3nc(-c4cccnc4)nc4ccccc34)CC2)cc1	-13	-4%	21µM*	4%	u
Cc1cc(NC(=O)CSc2nc3c(C)cccc3cc2C#N)no1	-6	u	u	-1%	15µM*
N#C/C(=C\c1c(N2CCCCC2)nc2ccccn2c1=O)C(=O)NC1CCS(=O)(=O)C1 (stereo unspecified)	-6	8%	-3%	9%	-8%
CCOC(=O)[C@H]1[C@H]2COc3ccccc3[C@@H]2N2C(=O)c3cc(Br)ccc3NC(=O)[C@@]12C	u	-1%	-15%	0%	-3%
Cc1ccc(-n2cc(CNC(C)Cn3cncn3)c(-c3ccc(F)cc3)n2)cc1 (stereo unspecified)	u	-9%	u	-19%	u
Cn1cc(-c2csc(C(O)c3ccc(F)cc3)n2)cn1 (stereo unspecified)	36	0%	u	9%	u
CCOc1ccc(C(=O)Nc2cc(=O)n(C)c(=O)n2C)cc1	10	17%	6%	2%	0%
COc1ccc(Cl)cc1-c1noc([C@@H]2O[C@H](CO)[C@H](O)[C@H](O)[C@H]2O)n1	23	23%	u	14%	-14%
SMILES	IL1B secr inh	HT1080 IDH1KD tx	TDP1 cell CPT	HT1080-NT tox	TDP1 cell noCPT
CC(=O)Nc1cc(-c2cccc(C(=O)NCCO)c2)cn2c(-c3cccc(C(F)(F)F)c3)cnc12	-14	u	18µM*	23µM*	23µM*
O=C(Nc1ccc(Nc2ccccc2)cc1)c1cc([N+](=O)[O-])ccc1Cl	-67*	18µM*	u	u	16µM*
Cc1nc2c(OCCOc3ccc(F)cc3)cccn2c1N(C)C(=O)CCC1CCCC1	-23	u	u	u	15µM*
CCOc1ccc(CCNC(=O)c2cccc(-n3c(C)nc4cccnc43)c2C)cc1	x	x	21µM*	x	15µM*
CCCc1cc(=O)[nH]c(Nc2cc(Cl)ccc2OC)n1	x	x	2%	x	-13%
O=C(Nc1cccc(NC(=O)C2CC3CCCC(C2)C3=O)n1)C1CC2CCCC(C1)C2=O (stereo unspecified)	-10	-5%	u	-4%	18µM*
OCCNCCCCOc1ccc(OCc2ccccc2)cc1	-81*	-29%	u	-28%	u
COc1ccccc1C(=O)Nc1cccc(C(=O)OCc2cc(=O)n3nc(C)sc3n2)c1	x	x	2%	x	-18%
O=C(O)CSc1nc2c(cnn2-c2ccccc2)c(=O)n1-c1ccc(Br)cc1	27	23%	1%	8%	-18%
CC1CCCCC1NC(=O)CCS(=O)(=O)c1cc2c(cc1Cl)NC(=O)CO2 (stereo unspecified)	36	2%	-3%	1%	1%
O=[N+]([O-])c1ccc(COc2cccc(CNc3ccc(F)cc3)c2)cc1	u	-6%	26µM*	2%	13µM*
CCCCc1c(-c2cccc(Br)c2)ncn1CCc1ccccc1OC	-72*	u	5.8µM*	15µM*	5.8µM*
CCN1C(=O)C(O)(CC(=O)c2ccc(-n3cccc3)cc2)c2ccccc21 (stereo unspecified)	-21	19%	u	1%	u
COC(=O)[C@H](C)N(Cc1ccc(Cl)c(Cl)c1)S(=O)(=O)CCN1CCCC1	-26	-22%	u	-21%	u
Cc1ccccc1-n1cnc2cc(NCc3cccs3)ccc21	-11	u	u	-28%	23µM*
COc1ccc(NC(=O)CCCS(=O)(=O)c2nc(-c3ccc(OC)c(OC)c3)cc(C(F)(F)F)n2)cc1OC	x	x	1.6µM*	x	1.6µM*
CC1c2cc3c(cc2CCN1C(=O)c1ccc(Cl)cc1)OCCCO3 (stereo unspecified)	-59*	u	16µM*	u	13µM*
CN1C2C=C3C(C#N)=C(N)C(C#N)(C#N)[C@@H](c4ccc(Cl)cc4)[C@@H]3C1CC2 (stereo partly specified)	-6	-7%[9.24 µM]	u	-3%	u
CC1(C)Cc2nc3oc4c(=O)n(CC(=O)Nc5ccccc5)cnc4c3cc2CO1	63	0%	-27%	-1%	-18%
